The full data set covers some 7,900 targets. This sample favours those with a hit. About 0.6% of all pairs of compound and target were hits. A number with no mark means an inactive call.
Assays:
Assay in all cases: log2 fold change, soluble protein after heating vs DMSO (PISA); higher = thermal stabilisation; K562 cells, 10 uM, 30 min; active = over 0.2 and 3.5 SD of the protein, either way, in both replicates (recomputed)
erlotinib = compound: C#Cc1cccc(Nc2ncnc3cc(OCCOC)c(OCCOC)cc23)c1 [erlotinib]
How it was run: (§1)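 K562 cells (2×10^6 cells/mL) were treated with 10 μM compound for 30 min, and aliquots were heated for 3 min over 48°C-58°C. Pooled aliquots were extracted in PBS with 0.5% NP-40 at 4°C, and the supernatant after 21,000xg for 90 min was measured by TMTpro 16plex LC-MS/MS with channel sums equalised. Reported thermal stability, relative to control samples and from duplicates, is a log2 fold change.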

[1] = compound: C/C(=N\NC(=O)C1=CC(=CC=C1)S(=O)(=O)N2CCOCC2)/C3=C(C=CC(=C3)Cl)O
How it was run: as §1

[2] = compound: C1=CC(=C(C=C1Cl)C2=NC3=NC=CN=C3C(=N2)NC4=CC=NC=C4)F
How it was run: as §1

[3] = compound: C1=CC(=CC=C1C2=NC3=C(N2)C=C(C=C3)C(=O)N)OC4=CC=C(C=C4)Cl
How it was run: as §1

[4] = compound: C1=CC2=C(C=CC(=C2)/C=C\3/C(=O)NC(=NCC4=CC=CS4)S3)N=C1
How it was run: as §1

[5] = compound: C1=CC2=NC=CN=C2C=C1/C=C/3\C(=O)NC(=O)S3
How it was run: as §1

[6] = compound: C1=CC=C(C=C1)C2=NC(=C(N2)C3=CC=NC=C3)C4=CC(=C(C=C4)Cl)O
How it was run: as §1

[7] = compound: C1=CC=C2C(=C1)C3=NNC4=CC=CC(=C43)C2=O
How it was run: as §1

ibrutinib = compound: C=CC(=O)N1CCC[C@@H](n2nc(-c3ccc(Oc4ccccc4)cc3)c3c(N)ncnc32)C1 [ibrutinib]
How it was run: as §1

[8] = compound: CC(=O)c1cnc2ccc(-c3cc(Cl)c(O)c(Cl)c3)nc2c1N[C@H]1CC[C@H](CN(C)C)CC1
How it was run: as §1

ralimetinib = compound: CC(C)(C)Cn1c(N)nc2ccc(-c3[nH]c(C(C)(C)C)nc3-c3ccc(F)cc3)nc21 [ralimetinib]
How it was run: as §1

[9] = compound: CC(C)(O)CC(=O)NCCn1ccc2ncnc(Nc3ccc(Oc4cccc(C(F)(F)F)c4)c(Cl)c3)c21
How it was run: as §1

[10] = compound: CC(C)C1=C2N=C(C=C(N2N=C1)NCC3=CC=CC=C3)NCCCCCCN
How it was run: as §1

[11] = compound: CC(C)C[C@@H](C=O)NC(=O)[C@H](CC(C)C)NC(=O)[C@H](CC(C)C)NC(=O)OCc1ccccc1
How it was run: as §1

[12] = compound: C1CCN(C1)C(=O)NC2=CC=CC(=C2)NC3=NC=C(C(=N3)NCCC4=CN=CN4)Br
How it was run: as §1

[13] = compound: C1CN(CCC1(CC2=CC=C(C=C2)Cl)N)C3=NC=NC4=C3C=CN4
How it was run: as §1

IRAK-1-4 Inhibitor I = compound: C1COCCN1CCN2C3=CC=CC=C3N=C2NC(=O)C4=CC(=CC=C4)[N+](=O)[O-] [IRAK-1-4 Inhibitor I]
How it was run: as §1

pinometostat = compound: CC(C)N(C[C@H]1O[C@@H](n2cnc3c(N)ncnc32)[C@H](O)[C@@H]1O)[C@H]1C[C@@H](CCc2nc3cc(C(C)(C)C)ccc3[nH]2)C1 [pinometostat]
How it was run: as §1

[14] = compound: CC1=C(C(CC(=O)N1)C2=CC=C(C=C2)C(F)(F)F)C(=O)NC3=C(C=C4C(=C3)C=NN4)F
How it was run: as §1

[15] = compound: CC1=C(C2=C(C=C1)C(=O)C3=CC=CC=C3N2CCCN)C
How it was run: as §1

Chain of UniProt P35612 (P35612 whole entry, looked up): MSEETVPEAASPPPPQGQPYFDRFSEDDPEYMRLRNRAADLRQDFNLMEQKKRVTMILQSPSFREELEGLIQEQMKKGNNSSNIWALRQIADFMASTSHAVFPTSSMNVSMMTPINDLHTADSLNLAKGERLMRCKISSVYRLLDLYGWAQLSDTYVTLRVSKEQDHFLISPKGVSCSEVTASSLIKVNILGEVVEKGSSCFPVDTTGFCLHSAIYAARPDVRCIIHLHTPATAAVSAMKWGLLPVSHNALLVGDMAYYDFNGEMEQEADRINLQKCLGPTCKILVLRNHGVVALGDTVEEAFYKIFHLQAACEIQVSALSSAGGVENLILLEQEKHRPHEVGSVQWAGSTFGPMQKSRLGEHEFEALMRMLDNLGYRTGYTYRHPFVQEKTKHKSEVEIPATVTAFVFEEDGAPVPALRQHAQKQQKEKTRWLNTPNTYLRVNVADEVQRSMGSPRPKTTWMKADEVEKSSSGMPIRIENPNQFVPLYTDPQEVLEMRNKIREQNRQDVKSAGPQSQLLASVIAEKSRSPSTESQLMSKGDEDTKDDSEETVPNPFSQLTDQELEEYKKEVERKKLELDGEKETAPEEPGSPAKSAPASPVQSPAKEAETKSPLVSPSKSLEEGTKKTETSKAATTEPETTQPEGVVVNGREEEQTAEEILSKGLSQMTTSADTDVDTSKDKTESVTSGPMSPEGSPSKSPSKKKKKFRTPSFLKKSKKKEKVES
Chain of UniProt Q9UKV3 (Q9UKV3 whole entry, looked up): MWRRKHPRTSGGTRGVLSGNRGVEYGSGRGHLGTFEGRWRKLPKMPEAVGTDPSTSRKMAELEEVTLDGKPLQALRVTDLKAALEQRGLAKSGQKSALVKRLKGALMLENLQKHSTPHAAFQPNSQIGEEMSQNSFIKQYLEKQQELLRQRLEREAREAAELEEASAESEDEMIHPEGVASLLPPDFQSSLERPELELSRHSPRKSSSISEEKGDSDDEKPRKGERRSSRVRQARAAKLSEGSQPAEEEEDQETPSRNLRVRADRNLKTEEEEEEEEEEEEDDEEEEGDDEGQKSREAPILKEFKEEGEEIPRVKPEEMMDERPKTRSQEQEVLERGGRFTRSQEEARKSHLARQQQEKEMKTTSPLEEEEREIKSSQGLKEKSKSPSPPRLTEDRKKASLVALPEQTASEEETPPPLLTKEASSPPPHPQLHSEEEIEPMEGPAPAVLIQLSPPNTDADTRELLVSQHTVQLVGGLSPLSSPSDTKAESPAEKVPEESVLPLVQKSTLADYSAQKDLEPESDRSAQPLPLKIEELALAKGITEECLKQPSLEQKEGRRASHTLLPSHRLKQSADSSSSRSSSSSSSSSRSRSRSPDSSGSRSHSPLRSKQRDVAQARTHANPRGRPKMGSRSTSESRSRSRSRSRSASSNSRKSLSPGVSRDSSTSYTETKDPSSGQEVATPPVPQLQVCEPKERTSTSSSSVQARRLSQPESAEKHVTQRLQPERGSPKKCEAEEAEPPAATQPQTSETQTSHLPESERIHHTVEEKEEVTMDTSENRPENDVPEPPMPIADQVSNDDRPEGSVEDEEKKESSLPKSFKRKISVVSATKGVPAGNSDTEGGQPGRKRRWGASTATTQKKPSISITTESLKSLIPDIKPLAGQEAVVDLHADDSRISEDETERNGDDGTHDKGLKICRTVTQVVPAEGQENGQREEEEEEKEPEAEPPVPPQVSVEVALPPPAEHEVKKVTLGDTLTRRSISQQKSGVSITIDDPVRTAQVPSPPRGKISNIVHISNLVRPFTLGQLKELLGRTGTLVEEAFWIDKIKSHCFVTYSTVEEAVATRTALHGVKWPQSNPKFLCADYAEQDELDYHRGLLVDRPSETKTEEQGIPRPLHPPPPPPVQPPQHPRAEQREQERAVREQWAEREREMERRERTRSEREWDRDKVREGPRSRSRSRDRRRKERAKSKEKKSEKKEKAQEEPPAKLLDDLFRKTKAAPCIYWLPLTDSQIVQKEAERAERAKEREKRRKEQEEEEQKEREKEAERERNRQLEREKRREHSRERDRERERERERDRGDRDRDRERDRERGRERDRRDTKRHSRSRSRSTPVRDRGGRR
Chain of UniProt Q15904 (Q15904 whole entry, looked up): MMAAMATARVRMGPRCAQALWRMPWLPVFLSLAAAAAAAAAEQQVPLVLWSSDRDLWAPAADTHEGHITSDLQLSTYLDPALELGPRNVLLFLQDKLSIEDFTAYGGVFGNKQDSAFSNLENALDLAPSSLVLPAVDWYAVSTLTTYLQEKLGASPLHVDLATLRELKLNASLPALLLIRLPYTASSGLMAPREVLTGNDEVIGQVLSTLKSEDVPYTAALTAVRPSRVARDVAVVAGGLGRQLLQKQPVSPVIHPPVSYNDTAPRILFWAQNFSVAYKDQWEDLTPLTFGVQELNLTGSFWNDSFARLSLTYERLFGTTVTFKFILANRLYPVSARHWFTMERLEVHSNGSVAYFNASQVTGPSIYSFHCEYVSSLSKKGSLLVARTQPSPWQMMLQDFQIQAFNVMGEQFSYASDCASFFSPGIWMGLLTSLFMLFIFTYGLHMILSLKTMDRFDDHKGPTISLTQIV
Chain of UniProt P49189 (P49189 whole entry, looked up): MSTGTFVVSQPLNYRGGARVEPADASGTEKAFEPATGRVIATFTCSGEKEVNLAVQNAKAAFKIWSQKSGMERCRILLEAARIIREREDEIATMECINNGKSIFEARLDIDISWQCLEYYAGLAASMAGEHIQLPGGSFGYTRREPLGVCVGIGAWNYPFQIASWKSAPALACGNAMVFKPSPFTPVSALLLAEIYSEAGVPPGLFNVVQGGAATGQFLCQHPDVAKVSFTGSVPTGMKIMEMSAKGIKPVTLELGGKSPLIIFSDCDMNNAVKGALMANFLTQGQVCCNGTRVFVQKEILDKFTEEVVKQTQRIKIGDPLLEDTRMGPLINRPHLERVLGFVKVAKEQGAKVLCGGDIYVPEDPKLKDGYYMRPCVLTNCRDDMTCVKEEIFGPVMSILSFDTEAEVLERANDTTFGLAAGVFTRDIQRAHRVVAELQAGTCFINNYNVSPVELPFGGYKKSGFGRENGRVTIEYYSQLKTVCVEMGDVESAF
Chain of UniProt P42331 (P42331 whole entry, looked up): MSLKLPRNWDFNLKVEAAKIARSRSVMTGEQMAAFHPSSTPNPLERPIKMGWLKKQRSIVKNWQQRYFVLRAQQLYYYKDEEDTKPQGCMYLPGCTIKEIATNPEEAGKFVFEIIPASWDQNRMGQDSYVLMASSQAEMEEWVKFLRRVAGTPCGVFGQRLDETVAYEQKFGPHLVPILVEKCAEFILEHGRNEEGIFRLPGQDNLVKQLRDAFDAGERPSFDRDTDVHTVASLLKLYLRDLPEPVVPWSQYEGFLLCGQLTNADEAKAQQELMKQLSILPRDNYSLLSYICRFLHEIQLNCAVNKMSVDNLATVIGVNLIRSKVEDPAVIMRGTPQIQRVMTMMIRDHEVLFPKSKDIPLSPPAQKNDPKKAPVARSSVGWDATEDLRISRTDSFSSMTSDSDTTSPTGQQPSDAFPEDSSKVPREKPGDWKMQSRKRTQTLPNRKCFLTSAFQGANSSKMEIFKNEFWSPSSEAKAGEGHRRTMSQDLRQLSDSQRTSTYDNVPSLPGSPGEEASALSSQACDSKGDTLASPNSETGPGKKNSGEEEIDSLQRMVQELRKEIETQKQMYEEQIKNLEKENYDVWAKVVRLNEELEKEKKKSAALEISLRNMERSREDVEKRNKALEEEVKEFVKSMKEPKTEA
Chain of UniProt Q9NWX5 (Q9NWX5 whole entry, looked up): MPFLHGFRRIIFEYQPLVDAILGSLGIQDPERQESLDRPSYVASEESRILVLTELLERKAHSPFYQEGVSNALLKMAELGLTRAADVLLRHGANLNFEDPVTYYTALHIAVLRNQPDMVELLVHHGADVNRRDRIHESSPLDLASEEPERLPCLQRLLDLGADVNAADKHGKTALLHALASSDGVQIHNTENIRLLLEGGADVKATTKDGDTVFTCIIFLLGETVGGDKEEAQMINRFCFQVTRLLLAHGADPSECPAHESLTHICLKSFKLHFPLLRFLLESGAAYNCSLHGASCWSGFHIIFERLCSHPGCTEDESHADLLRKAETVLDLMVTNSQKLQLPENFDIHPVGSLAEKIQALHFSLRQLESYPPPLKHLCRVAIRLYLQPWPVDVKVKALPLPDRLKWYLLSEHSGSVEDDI
Chain of UniProt Q96KE9 (Q96KE9 whole entry, looked up): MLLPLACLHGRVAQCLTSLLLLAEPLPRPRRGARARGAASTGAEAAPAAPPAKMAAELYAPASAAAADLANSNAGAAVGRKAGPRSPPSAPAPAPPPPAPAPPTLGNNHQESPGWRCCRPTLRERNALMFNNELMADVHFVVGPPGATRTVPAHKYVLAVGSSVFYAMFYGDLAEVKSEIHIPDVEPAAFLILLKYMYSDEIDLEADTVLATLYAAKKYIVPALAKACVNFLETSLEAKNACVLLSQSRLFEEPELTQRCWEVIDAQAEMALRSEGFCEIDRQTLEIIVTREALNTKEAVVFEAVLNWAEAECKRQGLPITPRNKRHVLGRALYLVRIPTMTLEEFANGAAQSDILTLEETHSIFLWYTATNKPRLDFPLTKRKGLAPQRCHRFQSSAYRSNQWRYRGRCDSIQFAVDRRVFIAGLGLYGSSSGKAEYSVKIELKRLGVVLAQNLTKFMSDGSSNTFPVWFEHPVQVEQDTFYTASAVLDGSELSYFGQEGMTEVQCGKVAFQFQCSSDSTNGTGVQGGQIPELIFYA
Chain of UniProt Q9Y2Y0 (Q9Y2Y0 whole entry, looked up): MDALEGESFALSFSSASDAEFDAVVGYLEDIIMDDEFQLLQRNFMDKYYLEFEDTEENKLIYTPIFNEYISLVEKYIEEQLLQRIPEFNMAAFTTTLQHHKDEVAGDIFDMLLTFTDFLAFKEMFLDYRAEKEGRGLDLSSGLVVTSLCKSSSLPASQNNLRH
Chain of UniProt P55008 (P55008 whole entry, looked up): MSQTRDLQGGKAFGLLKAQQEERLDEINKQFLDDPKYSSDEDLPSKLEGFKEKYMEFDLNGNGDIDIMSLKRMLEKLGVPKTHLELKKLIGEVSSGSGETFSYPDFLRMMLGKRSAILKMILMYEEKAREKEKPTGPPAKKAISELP

Row | Target | log2 fold change (erlotinib) | log2 fold change [1] | log2 fold change [2] | log2 fold change [3] | log2 fold change [4] | log2 fold change [5] | log2 fold change [6] | log2 fold change [7] | log2 fold change (ibrutinib) | log2 fold change [8] | log2 fold change (ralimetinib) | log2 fold change [9] | log2 fold change [10] | log2 fold change [11] | log2 fold change [12] | log2 fold change [13] | log2 fold change (IRAK-1-4 Inhibitor I) | log2 fold change (pinometostat) | log2 fold change [14] | log2 fold change [15]
1 | AIF1 (UniProt P55008) | 0.155 | -0.02 | 0.09 | 0.08 | -0.051 | 0.093 | 0.058 | -0.126 | 0.012 | 0.028 | -0.112 | 0.035 | -0.033 | 0.07 |  |  |  |  |  | 
2 | ATP6AP1 (UniProt Q15904) | -0.009 | -0.031 | -0.036 | 0.029 | -0.08 | -0.022 | -0.128 | -0.004 | 0 | -0.035 | 0.01 | 0.035 | -0.091 | 0.02 | 0.01 | -0.079 | -0.02 | 0.101 | 0.047 | -0.024
3 | ACVR1 (UniProt Q04771) | -0.101 | -0.051 | 0.021 | 0.031 | -0.021 |  |  | 0.136 |  | 0.873 (active) |  | -0.158 | 0.06 |  | -0.326 | 0.035 |  |  |  | 0.127
4 | ARL2BP (UniProt Q9Y2Y0) | -0.048 | 0.014 | 0.041 | -0.02 | 0.093 | 0.104 | 0.037 | -0.047 | -0.009 | 0.03 | 0.01 | -0.127 | -0.269 | -0.011 | -0.008 | -0.072 | -0.053 | -0.037 | -0.002 | -0.028
5 | BTBD6 (UniProt Q96KE9) | 0.407 | -0.706 (active) | 0.165 | -0.188 | 0.016 | -0.057 | 0.3 | 0.081 | 0.136 | 0.145 | 0.201 | -0.008 | 0.296 | 0.025 | -0.19 | 0.185 |  |  | 0.068 | 0.005
6 | BRAF (UniProt P15056) | 0.031 | 0.057 | 0.034 | 0.007 | 0.08 | -0.012 |  | -0.054 | 0.002 |  | 0.019 |  | -0.044 | -0.031 | -0.088 | 0.024 | -0.025 | 0.047 | 0.003 | 0.056
7 | ACP1 (UniProt P24666) | 0.149 | 0.06 | 0.035 | -0.066 | 0.224 | -0.059 |  | 0.109 | -0.073 | -0.083 |  | -0.238 | -0.071 |  | -0.001 | -0.015 | -0.027 | 0.107 | -0.055 | -0.087
8 | ALDH9A1 (UniProt P49189) | 0.131 | 0.021 | 0.035 | -0.077 | -0.023 | 0.013 | -0.103 | 0.043 | -0.008 | -0.024 | -0.077 | 0 | -0.27 | 0.185 | 0.035 | 0.045 |  |  | -0.056 | -0.035
9 | ASB6 (UniProt Q9NWX5) | -0.024 | -0.603 (active) | -0.263 | -0.067 | 0.184 | -0.084 | 0.101 | -0.032 | -0.108 | 0.039 | 0.343 | -0.274 | -0.055 | 0.069 |  |  | 0.106 | -0.031 | 0.059 | 
10 | ALG3 (UniProt Q92685) | 0.024 | 0.127 | 0.07 | -0.081 | 0.03 | -0.002 | 0.022 | -0.011 | -0.022 | -0.08 | -0.08 | -0.034 | -0.267 | -0.038 | -0.133 | 0.103 | -0.081 | -0.075 | -0.037 | -0.045
11 | ATF1 (UniProt P18846) | -0.058 | 0.244 | 0.129 | -0.054 | -0.221 | 0.023 |  | 0.039 | -0.02 | -0.02 |  | -0.07 | 0.081 |  | -0.117 | -0.024 |  |  | -0.04 | -0.127
12 | AGRN (UniProt O00468) | 0.064 | -0.013 | -0.039 | -0.125 | 0.071 | -0.048 | 0.366 (active) | 0.024 | 0.09 | -0.025 | 0.125 | -0.022 | 0.156 | -0.066 | -0.091 | 0.05 | -0.205 | -0.005 | 0.078 | 0.014
13 | ARHGAP25 isoform 4 (UniProt P42331) | 0.07 | 0.165 | 0.109 | -0.284 | 0.042 | -0.192 |  | -0.062 | -0.064 | -0.16 |  | -0.465 | -0.961 (active) |  | 0.052 | -0.147 |  |  | -0.418 | 0.066
14 | ACOX3 (UniProt O15254) | 0.158 | -0.157 | -0.068 | 0.007 | -0.122 | -0.026 |  | 0.071 | 0.035 | -0.177 |  | 0.061 | 0.022 |  | 0.153 | 0.054 | 0.095 | -0.021 | -0.081 | -0.051
15 | ACIN1 (UniProt Q9UKV3) | 0.116 | -0.1 | -0.033 | 0.006 | 0.051 | 0.007 | 0 | -0.012 | 0.004 | -0.155 | 0.063 | 0.043 | -0.022 | -0.026 | -0.041 | -0.038 | -0.052 | -0.006 | -0.017 | -0.369 (active)
16 | ADD2 (UniProt P35612) | 0.008 | -0.011 | 0.025 | 0.004 | -0.004 | 0.022 | 0.012 | -0.005 | 0.009 | -0.172 | -0.021 | -0.004 | 0.042 | -0.024 | 0.004 | 0.016 | 0.04 | -0.015 | 0.01 | 0.029
17 | ABCA3 (UniProt Q99758) | 0.011 | 0.087 | 0.002 | 0.057 | -0.027 | -0.056 | 0.01 | 0.031 | -0.051 | -0.005 | -0.096 | -0.096 | -0.007 | -0.017 | 0.094 | -0.034 | -0.012 | 0.203 |  | 0.054
18 | ACACB (UniProt O00763) | 0.048 | -0.094 | -0.212 | -0.108 | 0.07 | -0.123 | 0.132 | -0.028 | 0.02 | 0.108 | 0.216 | 0 | -0.515 (active) | 0.066 | -0.059 | -0.143 | -0.23 | 0.315 | 0.11 | 0.027

— the supplement of paper PMC10849652
